Consider six molecules from the supplement of paper PMC11732987, “Enantioselective OTUD7B fragment discovery through chemoproteomics screening and high-throughput optimisation” (Communications Chemistry, 2025).

Values without a mark were called inactive.

Common to all, as to assay: log2 ratio of Biotin-Ahx-Ub-VS probe labelling (fragment/DMSO); higher = less target engagement (more negative = stronger competition), active = hit call of the paper (q ≤ 0.05, log2 ratio ≤ -1)
Holding throughout (conditions): compound concentration: 200 uM; treatment time: 3 h

Test [1] has as its target T1, OTUD6B (UniProt Q8N6M0).
T1 sequence (whole entry): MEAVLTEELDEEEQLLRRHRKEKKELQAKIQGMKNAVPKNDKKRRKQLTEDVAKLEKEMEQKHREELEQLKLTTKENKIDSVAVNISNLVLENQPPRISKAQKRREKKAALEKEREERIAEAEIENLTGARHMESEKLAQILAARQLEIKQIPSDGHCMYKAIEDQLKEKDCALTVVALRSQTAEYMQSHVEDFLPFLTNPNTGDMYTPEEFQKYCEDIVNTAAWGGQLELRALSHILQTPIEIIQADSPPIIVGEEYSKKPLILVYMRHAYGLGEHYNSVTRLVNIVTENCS
Put shortly: (§1)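 Labelling with Biotin-Ahx-Ub-VS (0.5 µM final, 1 h) followed a 3 h triplicate treatment of HEK293T lysate (495 µg per sample, Tris/CHAPS/IGEPAL buffer with protease inhibitors) with fragment at 200 µM or vehicle. Labelled DUBs were NeutrAvidin-enriched, digested with LysC and trypsin, and run by diaPASEF LC-MS/MS. The values, average log2 fragment/vehicle ratios by unpaired t-test, come from global-median-normalised Spectronaut label-free quantities. Proteins with ≥2 unique peptides were used.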

The target of test [2] is T2, OTUD7B (UniProt Q6GQQ9).
T2 sequence (whole entry): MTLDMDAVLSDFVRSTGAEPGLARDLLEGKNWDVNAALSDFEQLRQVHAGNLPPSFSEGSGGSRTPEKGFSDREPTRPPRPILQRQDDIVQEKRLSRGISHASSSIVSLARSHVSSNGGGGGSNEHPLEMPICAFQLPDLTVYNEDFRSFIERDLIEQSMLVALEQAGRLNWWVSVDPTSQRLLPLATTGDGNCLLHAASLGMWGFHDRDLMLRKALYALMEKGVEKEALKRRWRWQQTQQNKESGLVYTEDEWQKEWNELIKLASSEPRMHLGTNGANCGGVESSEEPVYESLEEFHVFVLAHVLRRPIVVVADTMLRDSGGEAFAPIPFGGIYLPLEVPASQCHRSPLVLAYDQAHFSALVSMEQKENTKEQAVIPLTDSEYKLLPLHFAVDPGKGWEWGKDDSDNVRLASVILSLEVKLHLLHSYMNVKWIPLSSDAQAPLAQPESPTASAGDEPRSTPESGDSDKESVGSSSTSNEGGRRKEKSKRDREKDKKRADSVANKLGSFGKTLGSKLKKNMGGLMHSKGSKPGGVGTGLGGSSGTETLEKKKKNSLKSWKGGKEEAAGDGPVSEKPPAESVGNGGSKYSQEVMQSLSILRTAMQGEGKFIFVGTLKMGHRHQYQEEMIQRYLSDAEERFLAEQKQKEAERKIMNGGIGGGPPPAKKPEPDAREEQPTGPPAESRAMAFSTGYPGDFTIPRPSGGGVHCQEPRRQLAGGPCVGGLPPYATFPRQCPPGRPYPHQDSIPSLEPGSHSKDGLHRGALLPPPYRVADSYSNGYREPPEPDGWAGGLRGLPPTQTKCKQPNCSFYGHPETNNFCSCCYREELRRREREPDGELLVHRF
Put shortly:
as §1

Test [3] concerns the target PRPF8 (UniProt Q6P2Q9). Put shortly: as §1
Test [4] concerns the target T3, PSMD7 (UniProt P51665).
T3 sequence (whole entry): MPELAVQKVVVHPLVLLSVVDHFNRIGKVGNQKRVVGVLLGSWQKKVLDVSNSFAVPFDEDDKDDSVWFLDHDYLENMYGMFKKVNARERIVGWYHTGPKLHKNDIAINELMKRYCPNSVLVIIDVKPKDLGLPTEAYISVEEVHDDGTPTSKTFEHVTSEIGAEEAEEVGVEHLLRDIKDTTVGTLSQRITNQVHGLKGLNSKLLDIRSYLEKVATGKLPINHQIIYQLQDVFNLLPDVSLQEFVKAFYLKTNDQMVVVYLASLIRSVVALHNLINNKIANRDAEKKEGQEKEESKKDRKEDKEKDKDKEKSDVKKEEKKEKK
Put shortly:
as §1

Test [5] addresses UCHL1 (UniProt P09936). A digest of the protocol:
as §1

In test [6] the target is T4, UCHL3 (UniProt P15374).
T4 sequence (whole entry): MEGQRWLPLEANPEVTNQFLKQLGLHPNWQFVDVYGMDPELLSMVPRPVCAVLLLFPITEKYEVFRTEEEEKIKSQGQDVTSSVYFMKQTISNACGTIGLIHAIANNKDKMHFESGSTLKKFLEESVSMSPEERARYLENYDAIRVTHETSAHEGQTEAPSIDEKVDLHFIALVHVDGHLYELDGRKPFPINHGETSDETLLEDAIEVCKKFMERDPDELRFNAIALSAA
Put shortly: as §1

Test [7] deals with T5, UCHL5 (UniProt Q9Y5K5).
T5 sequence (whole entry): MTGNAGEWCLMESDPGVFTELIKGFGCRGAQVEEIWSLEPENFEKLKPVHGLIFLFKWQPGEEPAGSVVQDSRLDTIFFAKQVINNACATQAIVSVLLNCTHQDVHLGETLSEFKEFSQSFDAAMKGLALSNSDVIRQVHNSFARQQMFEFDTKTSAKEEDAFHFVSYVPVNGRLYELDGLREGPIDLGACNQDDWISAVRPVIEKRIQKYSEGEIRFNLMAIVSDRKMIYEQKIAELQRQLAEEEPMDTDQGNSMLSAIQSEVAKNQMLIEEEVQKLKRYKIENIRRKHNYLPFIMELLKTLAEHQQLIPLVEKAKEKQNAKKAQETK
Put shortly: as §1

Test [8] concerns the target USP10 (UniProt Q14694). A digest of the protocol: as §1
The target in test [9] is T6, USP15 (UniProt Q9Y4E8).
T6 sequence (whole entry): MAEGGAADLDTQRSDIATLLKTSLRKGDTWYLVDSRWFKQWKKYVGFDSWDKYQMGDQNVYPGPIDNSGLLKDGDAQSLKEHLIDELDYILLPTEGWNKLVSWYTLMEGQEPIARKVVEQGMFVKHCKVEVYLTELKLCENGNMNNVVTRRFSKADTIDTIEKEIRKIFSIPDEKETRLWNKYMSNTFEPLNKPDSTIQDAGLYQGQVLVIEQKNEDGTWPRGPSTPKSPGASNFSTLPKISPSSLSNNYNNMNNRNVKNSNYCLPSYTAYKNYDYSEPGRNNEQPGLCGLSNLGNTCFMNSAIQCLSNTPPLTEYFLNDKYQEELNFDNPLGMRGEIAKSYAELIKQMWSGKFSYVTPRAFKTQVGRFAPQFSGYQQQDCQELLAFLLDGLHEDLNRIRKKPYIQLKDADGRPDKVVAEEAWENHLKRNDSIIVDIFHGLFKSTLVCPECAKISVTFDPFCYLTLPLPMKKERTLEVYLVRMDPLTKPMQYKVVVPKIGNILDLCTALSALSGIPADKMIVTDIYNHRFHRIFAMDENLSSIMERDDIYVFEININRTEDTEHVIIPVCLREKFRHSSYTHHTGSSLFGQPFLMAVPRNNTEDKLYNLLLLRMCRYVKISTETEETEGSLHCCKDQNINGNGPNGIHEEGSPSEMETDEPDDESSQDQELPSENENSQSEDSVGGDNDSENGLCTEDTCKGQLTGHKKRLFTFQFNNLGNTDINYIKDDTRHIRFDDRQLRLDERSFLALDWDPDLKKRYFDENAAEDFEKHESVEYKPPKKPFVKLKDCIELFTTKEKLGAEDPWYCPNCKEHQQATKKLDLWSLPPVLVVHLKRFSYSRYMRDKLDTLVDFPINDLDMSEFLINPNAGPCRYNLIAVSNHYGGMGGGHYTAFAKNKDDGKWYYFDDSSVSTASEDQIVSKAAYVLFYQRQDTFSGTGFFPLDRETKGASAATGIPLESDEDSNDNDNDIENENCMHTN
Put shortly: as §1

Test [10] has as its target USP16 (UniProt Q9Y5T5). Put shortly: as §1

Sequence of USP10 (Q14694 whole entry): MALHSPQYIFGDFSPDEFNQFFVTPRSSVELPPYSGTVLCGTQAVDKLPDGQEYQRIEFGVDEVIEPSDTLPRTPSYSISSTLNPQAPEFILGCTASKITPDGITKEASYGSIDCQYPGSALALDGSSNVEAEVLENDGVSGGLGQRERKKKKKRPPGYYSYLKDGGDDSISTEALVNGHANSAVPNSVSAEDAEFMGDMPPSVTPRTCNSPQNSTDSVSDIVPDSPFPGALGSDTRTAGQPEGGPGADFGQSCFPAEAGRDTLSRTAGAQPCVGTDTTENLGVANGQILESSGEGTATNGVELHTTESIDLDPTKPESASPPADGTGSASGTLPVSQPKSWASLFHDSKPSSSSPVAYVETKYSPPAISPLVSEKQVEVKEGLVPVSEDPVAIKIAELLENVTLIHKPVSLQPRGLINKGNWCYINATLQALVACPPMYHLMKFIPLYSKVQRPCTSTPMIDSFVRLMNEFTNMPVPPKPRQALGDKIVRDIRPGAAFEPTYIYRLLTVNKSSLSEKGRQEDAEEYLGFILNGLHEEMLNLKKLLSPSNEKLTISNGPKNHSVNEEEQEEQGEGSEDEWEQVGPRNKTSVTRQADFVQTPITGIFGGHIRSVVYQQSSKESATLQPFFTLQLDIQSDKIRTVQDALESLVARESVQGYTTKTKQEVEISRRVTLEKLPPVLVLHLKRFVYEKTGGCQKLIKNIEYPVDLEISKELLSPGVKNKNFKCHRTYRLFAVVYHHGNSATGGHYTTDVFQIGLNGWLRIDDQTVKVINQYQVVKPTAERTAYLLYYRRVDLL
Sequence of UCHL1 (P09936 whole entry, looked up): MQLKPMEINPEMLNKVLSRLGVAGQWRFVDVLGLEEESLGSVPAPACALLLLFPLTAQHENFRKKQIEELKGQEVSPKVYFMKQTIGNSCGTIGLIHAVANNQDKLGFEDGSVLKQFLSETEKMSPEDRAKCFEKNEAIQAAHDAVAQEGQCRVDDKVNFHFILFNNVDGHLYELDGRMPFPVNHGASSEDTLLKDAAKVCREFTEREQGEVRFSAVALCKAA
Sequence of USP16 (Q9Y5T5 whole entry, looked up): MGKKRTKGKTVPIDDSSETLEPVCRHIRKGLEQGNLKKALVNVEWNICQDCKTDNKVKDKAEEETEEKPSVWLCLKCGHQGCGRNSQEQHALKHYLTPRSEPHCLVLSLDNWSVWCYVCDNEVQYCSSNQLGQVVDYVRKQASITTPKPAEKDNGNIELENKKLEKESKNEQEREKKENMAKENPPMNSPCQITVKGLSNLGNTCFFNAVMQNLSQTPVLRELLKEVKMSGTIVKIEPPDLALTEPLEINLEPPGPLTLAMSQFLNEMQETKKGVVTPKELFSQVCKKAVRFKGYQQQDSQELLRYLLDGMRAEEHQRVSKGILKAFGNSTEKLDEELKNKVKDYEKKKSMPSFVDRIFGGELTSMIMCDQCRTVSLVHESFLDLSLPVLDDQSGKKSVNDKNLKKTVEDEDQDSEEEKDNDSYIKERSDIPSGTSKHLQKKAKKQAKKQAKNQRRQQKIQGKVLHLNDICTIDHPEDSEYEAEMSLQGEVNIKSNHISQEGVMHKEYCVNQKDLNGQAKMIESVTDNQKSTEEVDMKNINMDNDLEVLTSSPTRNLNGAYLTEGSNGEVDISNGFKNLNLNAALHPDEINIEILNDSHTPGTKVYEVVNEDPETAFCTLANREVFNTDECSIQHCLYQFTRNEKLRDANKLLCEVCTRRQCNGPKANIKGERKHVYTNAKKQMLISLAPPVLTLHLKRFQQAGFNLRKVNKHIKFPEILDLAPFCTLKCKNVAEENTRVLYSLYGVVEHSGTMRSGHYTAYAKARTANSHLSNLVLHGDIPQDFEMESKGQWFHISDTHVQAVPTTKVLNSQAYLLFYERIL

`O=C(CCl)N1CCC(c2noc3cc(F)ccc23)CC1`: the “log2 ratio of Biotin-Ahx-Ub-VS probe labelling” value (from here on “log2 ratio”) in [1] is -0.0328; in [2] it was -0.608; in [3] it was -0.0836; in test [4], -0.139; in [5], -0.799; in [6], 0.208. The “log2 ratio” value in [7] was -0.186; in test [8], -0.264; in test [9], -0.468; in [10] it was -0.65.
In the case of `O=C(CCl)N1CCc2sccc2C1`, the “log2 ratio” value is -0.251 in [1]; -1.08 (active) in test [2]; 0.249 in [3]; -0.000885 in test [4]; -1.18 (active) in [5]; -0.458 in [6]. Besides, the “log2 ratio” value in test [7] was -0.259; in test [8], -0.16; in test [9], -0.737; in test [10], -0.278.
Turning to `COc1cc(Cl)c(C)cc1NC(=O)CCl`, the “log2 ratio” value is -0.418 in test [1]; -0.345 in [2]; -0.193 in test [3]; -0.352 in test [4]; -1.57 (active) in test [5]; 0.146 in test [6]. The “log2 ratio” value in test [7] was -0.348; in test [8] it was -0.183; in test [9], -0.24; in test [10], -0.634.
With `CC(NC(=O)CCl)c1cnn(C2CC2)c1` (stereo not given), the “log2 ratio” value in test [1] was -0.174; in [2], -1.99 (active); in test [3], -0.0754; in [4], -0.168; in test [5], -1.3 (active); in test [6] it was 0.329. For the same molecule, the “log2 ratio” value in test [7] was -0.187; in test [8], -0.103; in test [9], -0.182; in test [10], -0.19.
As for `Cc1cc(C2CCCN2C(=O)CCl)nn1C.Cl` (stereo not given), the “log2 ratio” value in test [1] was -0.252; in [2] it was -0.142; in test [3], 0.0171; in test [4], -0.218; in test [5] it was -1.54 (active); in test [6], 0.3. The “log2 ratio” value in [7] is -0.218; in [8], -0.132; in test [9] it was -0.246; in test [10], -0.631.
In the case of `O=C(CCl)N1CCC(c2nc3ccccc3o2)CC1`, the “log2 ratio” value was -0.508 in [1]; -0.632 in test [2]; -0.0832 in test [3]; -0.495 in [4]; -1.65 (active) in test [5]; 0.054 in [6]. The “log2 ratio” value in test [7] is -0.349; in [8] it was -0.114; in [9], -0.214; in test [10], 0.149.
